PubChem BioAssay AID2326 (National Center for Advancing Translational Sciences (NCATS), 2010)
The campaign covered roughly 270,000 compounds. About 1,100 (0.41%) were called active. About 3% were inconclusive and are not listed. Calls come from the whole dose curve. The list comes from a sample in which actives are over-represented; it also holds similar structures and randomly drawn compounds.

Assay: qHTS Assay for Inhibitors of Influenza NS1 Protein Function; note: actives are rising curves; nearly all actives have a fitted effect of over 50% in size
Details: series mostly up to 46.1 µM; activity, positive = more growth: at the top concentration
From the text: NIH Chemical Genomics Center [NCGC]
NIH Molecular Libraries Probe Centers Network [MLPCN]
Assay Submitter (PI): Daniel Engel
Influenza is a world-wide public health problem and emerging forms of the virus have the potential to cause a pandemic of equal or greater magnitude to the outbreaks recorded in 1918, 1957 or 1968. Vaccine development is proceeding and there also exist two classes of anti-influenza compounds. However these therapeutic modalities are neither fully effective nor widely enough available to fulfill global needs. In addition their potential usefulness against newly emergent strains is not known. Efforts are needed to develop novel agents against influenza virus, including broad-spectrum agents. Identification of small molecules that inhibit NS1 function either directly or by interfering with specific cellular pathways may be a key to increasing our defense against the virus.
We have miniaturized and optimized a cell based assay in which NS1 from influenza A is expressed in the budding yeast S. cerevisiae. NS1 is a multi-functional protein that counters the host innate immune response and facilitates viral versus cellular gene expression. Expression of NS1 causes a pronounced slow growth phenotype in yeast due to its intrinsic molecular activities. Small molecules that suppress the slow growth phenotype can be identified by a straightforward growth recovery assay using optical density (OD) as the measurement. The same yeast strain not expressing NS1 was used as positive control in the yeast growth recovery assay.
The yeast S. cerevisiae control and NS1 expressing cells were kindly supplied by laboratory of Dr. Daniel Engel, University of Virginia. Yeast starter cultures were stored in single use aliquots at -80C.
1. Yeast culture medium per liter: 1.2 g Yeast Nitrogen Base (w/out amino acids and Ammonium Sulphate), 5.0g Ammonium Sulphate, 0.77g -URA DO (drop-out) Supplement, adjust pH to 6.0. Adjust to 2% glucose prior to inoculating with yeast.
2. Yeast assay medium: 1.2 g Yeast Nitrogen Base (w/out amino acids and Ammonium Sulphate), 5.0g Ammonium Sulphate, 0.77g -URA DO (drop-out) Supplement, adjust pH to 6.0. Adjust to 2% D-galactose prior to inoculating with yeast.
1. Inoculate 100 mls of yeast culture medium with 1 ml of frozen yeast aliquote. Incubate overnight at 30C, 250RPM.
2. Harvest overnight culture at 4000 RPM and wash pellet with 15 mls H2O 3x.
3. Re-suspend washed pellet in 10 mls of yeast assay medium.
4. Prepare a 1:100 dilution of re-suspended culture in yeast assay medium.
5. Dispense 3.5 ul per well of reagents in step 4 in columns 2-48 in a black clear bottom 1536 well plate.
6. Dispense 3.5 ul per well of yeast assay medium in column 1 only.
7. Transfer 23 nl of compound per well.
8. Dispense 3.5 ul per well of yeast assay medium in columns 1-48.
9. Read plate using Viewlux protocol for optical density 600 (OD600) using excitation filter 600nm.
Potency is the fitted concentration of half-maximal effect.

Row | SMILES | activity, positive = more growth | Potency
1 | CCCCNC(=O)CSc1nc2n[nH]c(C)c2c(=N)n1-c1cccc(Cl)c1C | 9.85% (inactive) | 
2 | CC(=O)Nc1ccc(OCC(O)CN2CCN(c3ccccc3Cl)CC2)cc1 (centres undefined) | -6.58% (inactive) | 
3 | Cc1ccsc1/C=N/NC(=O)Cc1cc(=O)[nH][nH]1 | 14.1% (inactive) | 
4 | CCOC(=O)CC1COCCN1C(=O)c1cc(COc2ccc(F)c(F)c2)on1 (centres undefined) | -7.11% (inactive) | 
5 | CC(=O)N1CCc2c(sc(NC(=O)CCS(=O)(=O)c3ccccc3)c2C#N)C1 | -4.08% (inactive) | 
6 | Cc1cc(C)c(S(=O)(=O)Nc2c(C)n(C)n(-c3ccccc3)c2=O)cc1[N+](=O)[O-] | -4.82% (inactive) | 
7 | COc1ccc(C2CC(c3cccs3)=NN2C(=O)CCC(=O)O)cc1OC (centres undefined) | 19.5% (inactive) | 
8 | O=C(CC1N=C2c3ccccc3N=C(SCc3ccccc3Cl)N2C1=O)NCc1ccco1 (centres undefined) | 8.45% (inactive) | 
9 | Clc1ccccc1CSc1nnc(-c2ccco2)c(-c2ccco2)n1 | 10.7% (inactive) | 
10 | COc1ccc(-c2nc(CS(=O)CC(=O)NCc3ccccc3)c(C)o2)cc1OC (centres undefined) | 2.37% (inactive) | 
11 | COc1cccc(-c2nc(CS(=O)CC(=O)NCc3ccc(F)cc3)c(C)o2)c1 (centres undefined) | 6.23% (inactive) | 
12 | Cn1c(CSCC(=O)Nc2ccccc2)nnc1SCc1ccccc1 | -3.56% (inactive) | 
13 | CC(C)(C)c1ccc(CN2C(=O)c3ccccc3S2(=O)=O)cc1 | -6.88% (inactive) | 
14 | O=C(N/N=C/c1ccccc1O)C1CCCC1 | -10.7% (inactive) | 
15 | Cn1c(=O)c(=O)n(C)c2cc(S(=O)(=O)CCC(=O)N3CCCCC3)ccc21 | 6.48% (inactive) | 
16 | O=S1(=O)CCOC[C@H](CC2CCCCC2)N1Cc1ccc(F)cc1 | -5.09% (inactive) | 
17 | COc1cccc(CN(C)CC(O)COC(c2ccccc2)c2ccccc2C)c1 (centres undefined) | 2.51% (inactive) | 
18 | COc1ccc(CCc2nc(-c3cccs3)no2)cc1 | -25.1% (inactive) | 
19 | CC(C)n1c(COc2ccccc2)nc2ccccc21 | -47.3% (inactive) | 
20 | Cc1cc(=O)[nH]c(SCc2cc(Cl)ccc2OC(F)F)n1 |  | 3.16 µM (active)
21 | COc1ccc(CNC(=O)C(c2ccc(O)cc2)N(Cc2ccco2)C(=O)c2snc(C(N)=O)c2N)cc1 (centres undefined) | 12.4% (inactive) | 
22 | COc1ccc(C(=O)CC(=O)c2ccc(C)cc2)c(O)c1 | -8.33% (inactive) | 

Row | SMILES | activity, positive = more growth | Potency
23 | COc1ccccc1Cn1c(CO)nc2ccccc21 | 2.42% (inactive) | 
24 | CCOC(=O)CC1(NC(=O)c2cc(COc3cncc(Cl)c3)on2)CCCCC1 | -17.2% (inactive) | 
25 | O=C(Cc1cccs1)NCc1cccc(C(F)(F)F)c1 | 2.72% (inactive) | 
26 | COc1cnc(-c2ccccn2)nc1Oc1ccc(C(C)(C)C)cc1 | -1.08% (inactive) | 
27 | O=c1[nH]nc(CSCc2ccccc2Cl)[nH]1 | -9.59% (inactive) | 
28 | Cc1nnc(NC(=O)Cn2c(=O)sc3ccccc32)s1 | 0.343% (inactive) | 
29 | O=C1c2cccc(OCC(=O)N3N=C(c4cccs4)CC3c3ccc(F)cc3)c2CCN1Cc1ccccc1 (centres undefined) |  | 5.01 µM (active)
30 | COc1ccc(/C=C2\SC(=O)N(CCC(=O)NC3CCS(=O)(=O)C3)C2=O)cc1 (centres undefined) | -18.3% (inactive) | 
31 | COc1ccc(NCCc2ccccn2)cc1 | -5.94% (inactive) | 
32 | COc1ccccc1NC(=O)C1CCN(C(=O)c2ccc(C(C)(C)C)cc2)CC1 | 3.23% (inactive) | 
33 | COc1ccc(Oc2cn[nH]c2-c2ccc(OC)cc2O)cc1 | -65.9% (inactive) | 
34 | CN(C)c1ccc(/C=C/C(=O)c2ccc(C(C)(C)C)cc2)cc1[N+](=O)[O-] |  | 12.6 µM (active)
35 | Cc1nc2c(c(=O)n1Cc1ccco1)c1nc3ccccc3nc1n2Cc1ccccc1 | 3.74% (inactive) | 
36 | NC(=O)CSC1=Nc2ccccc2C2=NC(CCC(=O)NCc3ccc(F)cc3)C(=O)N12 (centres undefined) | -1.66% (inactive) | 
37 | CC(C)c1ccc(OCC(=O)N2CCN(C)CC2)c(Br)c1 | -5.71% (inactive) | 
38 | COc1cccc(OCc2cc(C(=O)N3CCN(C(=O)c4ccco4)CC3)no2)c1 | -6.93% (inactive) | 
39 | CC(=O)N1c2ccc(S(=O)(=O)N3CCCC(C(=O)Nc4cccc(F)c4)C3)cc2CC1C (centres undefined) | 9.5% (inactive) | 
40 | COCn1c(COc2ccccc2)nc2ccccc21 | -9.61% (inactive) | 
41 | O=C(N/N=C\c1cc2c(cc1Cl)OCO2)c1ccc(Br)s1 | -1.29% (inactive) | 
42 | CCC(C)c1ccc(NC(=S)N2CCCC2)cc1 (centres undefined) | -46% (inactive) | 
43 | Cc1ccc(-c2ccc(=O)n(CC(=O)NCCCN3CCCCC3)n2)cc1 |  | 3.55 µM (active)
44 | Cc1ccc(CSc2nsc(C)c2C#N)cc1 | -1.63% (inactive) | 

Row | SMILES | activity, positive = more growth | Potency
45 | CCCc1[nH]nc2c1C(c1ccc(Br)s1)C(C#N)=C(N)O2 (centres undefined) |  | 2.51 µM (active)
46 | COC(=O)C1=C(C)NC(=O)NC1/C=C/c1ccccc1 (centres undefined) | -6.7% (inactive) | 
47 | COC(=O)C1=C(C)N=C2SC(C)C(=O)N2C1/C=C/c1ccccc1 (centres undefined) |  | 11.2 µM (active)
48 | COc1ccc(NC(=O)CN2CCN(S(=O)(=O)c3ccc(F)cc3)CC2)cc1Cl | -4.2% (inactive) | 
49 | COc1ccc(Nc2ncnc3ccc(Br)cc23)c(OC)c1 | -47.8% (inactive) | 
50 | CCCc1[nH]nc2c1C(C1CC=CCC1)C(C#N)=C(N)O2 (centres undefined) | 6.91% (inactive) | 
51 | Cc1ccc(NS(=O)(=O)c2ccc3c(c2)n(C)c(=O)c(=O)n3C)c(C)c1 | 3.06% (inactive) | 
52 | CN(CC(=O)Nc1ccc(F)cc1)C(=O)c1ccc(-c2ccc(Cl)cc2)o1 | -54% (inactive) | 
53 | CCOc1ccccc1/C=N/Nc1nc2ccccc2o1 | -5.44% (inactive) | 
54 | CCCc1[nH]nc2c1C(c1c(C)nn(-c3ccccc3)c1Cl)C(C#N)=C(N)O2 (centres undefined) | 5.69% (inactive) | 
55 | CN(c1ccc(O)cc1)c1nc(-c2cccnc2)cs1 | -47.4% (inactive) | 
56 | O=C(N/N=C/c1cccc(OCc2ccccc2)c1)c1ccc(Br)o1 | -38.4% (inactive) | 
57 | Cc1ccc(-c2csc(-c3c[nH]c4ccccc34)n2)cc1 | -6.52% (inactive) | 
58 | O=C(N[C@@H](Cc1ccccc1)C(=O)OCc1ccccc1)c1nc[nH]c1C(=O)N[C@@H](Cc1ccccc1)C(=O)OCc1ccccc1 | 6.79% (inactive) | 
59 | Cc1ccc(-n2c(SCC(=O)NCCC3=CCCCC3)nc3n[nH]c(C)c3c2=N)cc1Cl | -0.553% (inactive) | 
60 | COc1cccc(-n2c(SCC(=O)NC3CCCCC3)nc3n[nH]c(C)c3c2=N)c1 |  | 3.16 µM (active)
61 | O=C(CSC1=Nc2ccccc2C2=NC(CC(=O)NCc3ccco3)C(=O)N12)NCc1ccco1 (centres undefined) |  | 7.94 µM (active)
62 | O=C(CSc1nnnn1C1CCCC1)N1CCCCC1 | 4.51% (inactive) | 
63 | Cc1nonc1NC(=O)c1oc2ccccc2c1C | -9.93% (inactive) | 
64 | Clc1cccc(N=C2NN=C(c3ccc4c(c3)OCCO4)CS2)c1 | 13.9% (inactive) | 
